# Results taken from ChEMBL document CHEMBL2218924, “A broad activity screen in support of a chemogenomic map for kinase signalling research and drug discovery” (Biochem J, 2013).
# Key:
# [1] = target: Ribosomal protein S6 kinase alpha-1 (Homo sapiens) (UniProt Q15418); details: at 1 µM
# [2] = target: Ribosomal protein S6 kinase alpha-1 (Homo sapiens) (UniProt Q15418); details: at 10 µM
# [3] = target: Ribosomal protein S6 kinase alpha-3 (Homo sapiens) (UniProt P51812); details: at 1 µM
# [4] = target: Ribosomal protein S6 kinase alpha-3 (Homo sapiens) (UniProt P51812); details: at 10 µM
# [5] = target: Ribosomal protein S6 kinase alpha-2 (Homo sapiens) (UniProt Q15349); details: at 1 µM
# Chain of Ribosomal protein S6 kinase alpha-2 (Homo sapiens) (Q15349 whole entry): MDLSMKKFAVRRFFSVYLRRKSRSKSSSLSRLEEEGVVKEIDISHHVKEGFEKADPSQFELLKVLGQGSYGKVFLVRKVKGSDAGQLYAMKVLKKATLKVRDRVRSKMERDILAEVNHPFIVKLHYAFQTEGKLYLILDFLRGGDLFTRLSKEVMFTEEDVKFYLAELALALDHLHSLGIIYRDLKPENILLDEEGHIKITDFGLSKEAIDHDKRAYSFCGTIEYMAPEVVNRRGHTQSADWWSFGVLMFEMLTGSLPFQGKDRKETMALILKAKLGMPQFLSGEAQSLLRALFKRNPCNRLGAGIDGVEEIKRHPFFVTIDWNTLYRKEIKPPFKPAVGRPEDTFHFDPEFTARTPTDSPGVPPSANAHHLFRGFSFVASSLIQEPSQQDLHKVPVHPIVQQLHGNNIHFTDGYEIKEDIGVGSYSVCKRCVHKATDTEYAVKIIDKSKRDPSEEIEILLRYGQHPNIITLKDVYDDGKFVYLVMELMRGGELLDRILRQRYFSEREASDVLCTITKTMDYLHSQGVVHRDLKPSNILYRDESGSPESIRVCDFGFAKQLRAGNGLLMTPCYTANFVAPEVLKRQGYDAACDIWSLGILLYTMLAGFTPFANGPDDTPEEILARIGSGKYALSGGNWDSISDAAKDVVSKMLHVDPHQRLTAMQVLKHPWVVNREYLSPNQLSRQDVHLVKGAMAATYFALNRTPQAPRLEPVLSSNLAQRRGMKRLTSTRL
# [6] = target: Ribosomal protein S6 kinase alpha-2 (Homo sapiens) (UniProt Q15349); details: at 10 µM
# [7] = target: Ribosomal protein S6 kinase alpha-6 (Homo sapiens) (UniProt Q9UK32); details: at 1 µM
# Chain of Ribosomal protein S6 kinase alpha-6 (Homo sapiens) (Q9UK32 whole entry): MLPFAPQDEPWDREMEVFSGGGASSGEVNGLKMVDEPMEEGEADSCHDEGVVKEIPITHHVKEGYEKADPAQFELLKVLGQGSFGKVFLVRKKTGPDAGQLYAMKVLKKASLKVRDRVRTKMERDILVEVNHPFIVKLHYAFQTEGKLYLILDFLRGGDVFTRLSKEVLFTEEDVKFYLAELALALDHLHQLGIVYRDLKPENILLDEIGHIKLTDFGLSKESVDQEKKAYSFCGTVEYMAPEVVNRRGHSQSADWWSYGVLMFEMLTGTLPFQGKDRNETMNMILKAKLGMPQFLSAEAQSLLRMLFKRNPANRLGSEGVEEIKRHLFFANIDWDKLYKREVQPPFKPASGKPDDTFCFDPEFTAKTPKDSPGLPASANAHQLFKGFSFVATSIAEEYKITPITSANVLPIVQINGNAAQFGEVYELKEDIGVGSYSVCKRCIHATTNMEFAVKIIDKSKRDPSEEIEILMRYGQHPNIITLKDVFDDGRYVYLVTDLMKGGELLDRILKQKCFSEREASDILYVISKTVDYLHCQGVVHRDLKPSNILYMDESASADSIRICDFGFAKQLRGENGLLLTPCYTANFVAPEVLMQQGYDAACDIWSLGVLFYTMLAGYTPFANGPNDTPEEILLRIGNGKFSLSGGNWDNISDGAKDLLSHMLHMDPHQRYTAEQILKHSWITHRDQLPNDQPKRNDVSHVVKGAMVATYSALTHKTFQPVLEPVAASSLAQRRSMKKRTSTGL
# [8] = target: Ribosomal protein S6 kinase alpha-6 (Homo sapiens) (UniProt Q9UK32); details: at 10 µM
# [9] = target: Mitogen-activated protein kinase 14 (Homo sapiens) (UniProt Q16539); details: at 1 µM
# Chain of Mitogen-activated protein kinase 14 (Homo sapiens) (Q16539 whole entry): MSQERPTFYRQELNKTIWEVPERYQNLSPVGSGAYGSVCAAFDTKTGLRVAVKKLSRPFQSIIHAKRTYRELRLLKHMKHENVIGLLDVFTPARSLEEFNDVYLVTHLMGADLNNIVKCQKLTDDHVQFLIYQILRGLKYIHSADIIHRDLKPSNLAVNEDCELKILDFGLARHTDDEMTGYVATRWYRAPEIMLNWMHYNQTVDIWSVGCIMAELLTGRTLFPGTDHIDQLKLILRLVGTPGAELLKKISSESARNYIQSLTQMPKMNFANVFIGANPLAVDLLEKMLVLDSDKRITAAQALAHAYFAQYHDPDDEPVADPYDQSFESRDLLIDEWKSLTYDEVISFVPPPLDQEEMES
# [10] = target: Mitogen-activated protein kinase 14 (Homo sapiens) (UniProt Q16539); details: at 10 µM
# Chain of Ribosomal protein S6 kinase alpha-1 (Homo sapiens) (Q15418 whole entry): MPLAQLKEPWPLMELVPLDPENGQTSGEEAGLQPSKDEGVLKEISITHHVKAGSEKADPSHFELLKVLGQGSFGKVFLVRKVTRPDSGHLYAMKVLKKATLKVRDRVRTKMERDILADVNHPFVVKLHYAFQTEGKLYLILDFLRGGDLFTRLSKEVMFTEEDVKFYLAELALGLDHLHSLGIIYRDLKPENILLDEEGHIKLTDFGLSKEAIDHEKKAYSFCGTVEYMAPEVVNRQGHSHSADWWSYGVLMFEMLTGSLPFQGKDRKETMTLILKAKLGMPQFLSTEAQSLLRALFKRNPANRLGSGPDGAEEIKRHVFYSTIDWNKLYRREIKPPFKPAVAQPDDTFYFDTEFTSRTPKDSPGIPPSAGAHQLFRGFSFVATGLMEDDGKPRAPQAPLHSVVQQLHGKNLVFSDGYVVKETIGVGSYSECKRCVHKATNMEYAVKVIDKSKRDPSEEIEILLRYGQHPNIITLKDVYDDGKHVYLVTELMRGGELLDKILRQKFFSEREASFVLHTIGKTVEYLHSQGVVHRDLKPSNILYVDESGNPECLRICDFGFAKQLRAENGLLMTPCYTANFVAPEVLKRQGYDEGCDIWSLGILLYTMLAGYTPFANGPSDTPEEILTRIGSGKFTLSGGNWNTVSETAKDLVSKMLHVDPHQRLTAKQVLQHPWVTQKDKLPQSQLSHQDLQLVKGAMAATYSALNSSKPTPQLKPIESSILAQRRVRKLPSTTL
# Chain of Ribosomal protein S6 kinase alpha-3 (Homo sapiens) (P51812 whole entry): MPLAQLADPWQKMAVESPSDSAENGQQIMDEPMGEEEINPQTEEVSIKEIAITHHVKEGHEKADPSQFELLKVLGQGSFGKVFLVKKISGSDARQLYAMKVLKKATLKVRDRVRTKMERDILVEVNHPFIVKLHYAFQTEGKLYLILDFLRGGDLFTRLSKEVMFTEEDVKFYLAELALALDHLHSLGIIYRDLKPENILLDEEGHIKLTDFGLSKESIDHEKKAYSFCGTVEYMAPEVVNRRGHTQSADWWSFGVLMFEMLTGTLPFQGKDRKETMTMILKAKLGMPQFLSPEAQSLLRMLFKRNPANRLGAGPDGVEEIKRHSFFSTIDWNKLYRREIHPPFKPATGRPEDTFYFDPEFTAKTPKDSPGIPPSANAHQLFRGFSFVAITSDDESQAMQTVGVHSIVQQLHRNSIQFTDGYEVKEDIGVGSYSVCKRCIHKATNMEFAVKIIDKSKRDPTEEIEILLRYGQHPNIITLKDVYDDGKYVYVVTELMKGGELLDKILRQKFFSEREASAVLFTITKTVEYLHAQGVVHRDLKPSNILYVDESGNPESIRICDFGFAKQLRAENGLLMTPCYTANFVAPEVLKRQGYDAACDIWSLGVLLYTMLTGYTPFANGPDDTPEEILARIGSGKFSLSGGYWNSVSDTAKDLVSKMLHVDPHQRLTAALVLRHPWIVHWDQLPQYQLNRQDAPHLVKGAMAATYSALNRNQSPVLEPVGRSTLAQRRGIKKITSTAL
Structure (SMILES),residual activity [1] [%],residual activity [2] [%],residual activity [3] [%],residual activity [4] [%],residual activity [5] [%],residual activity [6] [%],residual activity [7] [%],residual activity [8] [%],residual activity [9] [%],residual activity [10] [%]
N#CCCc1ccc2c(c1)-c1[nH]c3ccc([N+](=O)[O-])cc3c1CC(=O)N2,45,24,9,3,8,1,16,5,–,–
Oc1c2ccccc2c2c3c(cccc13)N=N2,86,64,54,32,58,22,43,52,96,85
COc1cc2ncc(-c3ccccc3)nc2cc1OC,–,–,54,25,100,68,92,94,92,88
Cn1nc2c3c(cccc31)C(=O)c1ccccc1-2,–,93,58,42,90,63,59,67,91,90
Cc1nc2cc3nc(-c4cccs4)cnc3cc2n1C,115,89,102,75,107,83,101,84,114,112
Cc1cc2ncc(-c3ccccc3)nc2cc1C,95,86,50,40,110,101,97,100,85,82
CCN(CC)CCCCN1c2ccccc2Oc2ccc(Cl)cc21,110,117,67,64,109,90,118,104,93,84
c1ccc2c(-c3ccncc3)c[nH]c2c1,–,67,72,43,98,48,89,107,77,54
Cn1cnc2cc3c(Nc4cccc(Br)c4)ncnc3cc21,97,92,108,93,101,70,115,68,64,25
Cc1cccc(-c2[nH]c(C(C)(C)C)nc2-c2ccc3c(c2)OCO3)n1,–,–,67,47,101,97,–,–,49,16
C[C@@H](N)[C@H]1CC[C@H](C(=O)Nc2ccncc2)CC1,–,48,–,–,62,11,110,60,106,107
Oc1ccc(Nc2nc(-c3ccc(Cl)cc3)cs2)cc1,113,103,75,86,91,80,93,113,89,35
O=C1NC(=O)c2cc(Nc3ccc(F)cc3)c(Nc3ccc(F)cc3)cc21,87,91,123,77,103,78,101,100,57,23
CN(C)CCCn1cc(C2=C(c3c[nH]c4ccccc34)C(=O)NC2=O)c2ccccc21,15,2,–,–,–,–,4,3,109,106
Oc1n[nH]c2nnc(-c3c(-c4ccccc4)nn4ccccc34)cc12,114,111,96,86,90,78,91,106,93,85
Cc1ccc(NC2=CC(=O)c3sc(C)nc3C2=O)cc1,104,78,117,123,101,102,72,111,97,93
CCC(=O)Nc1ccc2ncnc(Nc3cccc(Br)c3)c2c1,119,84,120,91,99,71,124,82,78,50
CNc1cc2c(Nc3cccc(Br)c3)ncnc2cn1,115,59,110,71,87,38,101,74,83,77
Ic1cccc(CSc2nnc(-c3ccncc3)o2)c1,55,46,39,28,30,24,97,100,90,79

Structure (SMILES),residual activity [1] [%],residual activity [2] [%],residual activity [3] [%],residual activity [4] [%],residual activity [5] [%],residual activity [6] [%],residual activity [7] [%],residual activity [8] [%],residual activity [9] [%],residual activity [10] [%]
COc1cc2ncnc(Nc3ccc(O)c(Br)c3)c2cc1OC,92,45,39,12,44,7,69,18,51,14
c1ccc(-c2n[nH]cc2-c2ccnc3ccccc23)nc1,–,–,60,62,108,95,–,–,49,15
N#C/C(=C(\N)Sc1ccc(N)cc1)c1ccccc1C(F)(F)F,40,42,28,15,53,48,103,104,87,82
COc1cc2ncnc(Nc3ccc(Oc4ccccc4)cc3)c2cc1OC,122,78,104,126,100,73,102,130,75,80
CO[C@@H]1[C@H](N(C)C(=O)c2ccccc2)C[C@H]2O[C@]1(C)n1c3ccccc3c3c4c(c5c6ccccc6n2c5c31)C(=O)NC4,0,1,1,0,1,0,0,3,71,78
O=C1NC(=O)c2c1c1c3ccccc3[nH]c1c1[nH]c3cc(Br)ccc3c21,63,49,49,43,44,32,83,82,93,85
N#CC(C#N)=C(N)/C(C#N)=C/c1ccc(O)cc1,94,78,49,27,–,–,94,–,78,55
CC#CC(=O)Nc1cc2c(Nc3ccc(F)c(Cl)c3)ncnc2cn1,113,101,104,107,99,96,116,105,91,98
CC(=O)O/N=C1\C(=C2\C(=O)Nc3cc(Br)ccc32)Nc2ccccc21,105,59,40,28,71,34,74,89,88,85
Cc1cc(Nc2nc(-c3ccccc3)nc3ccccc23)n[nH]1,51,15,58,11,29,6,43,8,–,64
CCN(CC)C(=O)c1ccc(Nc2nc(OCC3CCCCC3)c3nc[nH]c3n2)cc1,58,7,30,1,18,2,28,7,–,70
COc1cc2ncnc(N3CCN(C(=O)Nc4ccc(Oc5ccccc5)cc4)CC3)c2cc1OC,93,118,56,65,90,71,106,111,78,79
Nc1cccc(-c2cc3c(Oc4cccc(O)c4)ncnc3[nH]2)c1,97,68,68,32,76,27,56,41,54,11
c1ccc(-c2n[nH]c3c2oc2ccccc23)cc1,97,58,66,44,92,64,–,–,93,78
O=C1Nc2ccccc2/C1=C1/Nc2ccccc2/C1=N\OCCC(O)CO (stereo unspecified),18,12,15,1,11,2,7,7,–,78
Cc1cncc2cccc(S(=O)(=O)N3CCCN(C(=O)CN)C[C@H]3C)c12,–,–,60,23,–,–,90,66,74,81
COc1cc2ncnc(Nc3ccc(NC(=O)c4ccccc4)cc3)c2cc1OC,–,75,67,40,109,69,104,109,–,–
CC(=O)c1ccc(N2CCOCC2)cc1O,–,110,64,56,105,107,128,102,–,–
